Several values for one entry are separate records, joined by “and”; a condition that tells them apart may be missing. Equal entries are not always repeated. Records with an inconclusive call do not appear. Values without a mark were called inactive. Activity calls are given as the source filed them. Calls come from the whole dose curve; as a rule, active = well fitted activation curve with a large enough effect; inconclusive = small, poorly fitted or top-dose-only effect; inactive = flat fitted curve, though single readings scatter.
Assay: Cellular Toxicity (caspase-3) H-4-II-E (AID 663);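 note: cells exposed to compound for 16 hr before readout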
Details: H-4-II-E rat hepatoma, scaled: DMSO 0%, 100 µM tamoxifen 100%; at 92.2 µM (top of the series)
Description: NIH Chemical Genomics Center [NCGC]
NIH Molecular Libraries Screening Centers Network [MLSCN]
National Institutes of Environmental Health Sciences [NIEHS]
National Toxicology Program [NTP]
We have developed a 1536-well cell-based assay for quantitative high throughput screening (qHTS) against a number of cell lines to determine in vitro caspase 3/7 of small molecules. This particular assay uses the H-4-II-E cell line which is derived from rat hepatoma.
NCGC Assay Protocol Summary:
The Caspase-Glo 3/7 assay (Promega) is a homogeneous method to measure caspase-3 and caspase-7 activities in cultured cells. The quantitation of caspase 3/7 activity is based on the cleavage of a peptide-aminoluciferin substrate. After caspase cleaves the substrate the free aminoluciferin is liberated and serves as the substrate of luciferase, which generates the light. The luminescent signal is proportional to amount of caspase 3/7 activity present.
Using the Caspase-Glo 3/7 assay, the amount of caspase 3/7 activity was measured in the H-4-II-E cell line with complete culture medium following compound treatment for 16 hours. The assay was performed in opaque white 1536-well plates. In the screen, tamoxifen and doxorubicin were used as positive controls. Library compounds were measured for their ability to cause the activation of caspase 3/7 in the cell line, as reflected by an increase in luminescence signal, in a concentration-dependent manner. Data were normalized to the controls for basal activity (DMSO only) and 100% stimulation (100 uM tamoxifen). AC50 values were determined from concentration-response data modeled with the standard Hill equation.
qHTS protocol for caspase 3/7 assay in H-4-II-E cells
[Step] [Parameter] [Value] [Description]
1. Reagent; 5 uL; 1500 H-4-II-E cells/well
2. Time; 5 hr; 37 °C incubation
4. Controls; 23 nL; Tamoxifen 0.23 uM to 100 uM & Doxorubicin 7.0 pM to 100 uM
5. Time; 16 hr; 37 °C incubation
6. Reagent; 5 uL; Caspase-Glo 3/7 reagent
7. Time; 20 min; Room Temperature
8. Detection; Luminescence; Viewlux plate reader
Keywords: caspase 3/7, apoptosis, H-4-II-E cell line, luminescence, NTPHTS, NTPHTS_NCGC, NIEHS, EPA, DSSTox, MLSMR, MLSCN, NIH Roadmap, qHTS, NCGC
Molecule C#C[C@]1(O)CC[C@H]2[C@@H]3CCc4cc(O)ccc4[C@H]3CC[C@@]21C has a caspase-3 activation of 3.92%.
Nc1ccc([N+](=O)[O-])cc1O showed a caspase-3 activation of 2.85%.
With O=C(O)/C=C\C(=O)O the caspase-3 activation was 0.648%.
With COc1cc(/C=C/C(=O)CC(=O)/C=C/c2ccc(O)c(OC)c2)ccc1O the caspase-3 activation was 1.39%.
Work on O=c1cc(-c2ccccc2)oc2ccccc12 yielded a caspase-3 activation of -0.716%.
Molecule CC1(C)S[C@@H]2[C@H](NC(=O)[C@H](N)c3ccccc3)C(=O)N2[C@H]1C(=O)O has a caspase-3 activation of 0.54%.
With CCCOC(=O)c1ccc(O)cc1 the caspase-3 activation was 1.99% and 0.213%.
For Nc1nc2ccc([N+](=O)[O-])cc2s1, the caspase-3 activation was -1.1%.
For S=c1[nH]c2ccccc2s1, the caspase-3 activation was 0.172%.
In the case of COc1cc(CNC(=O)CCCC/C=C/C(C)C)ccc1O, the caspase-3 activation is reported as 1.09%.
For O=C(O)c1cc(O)c(O)c(O)c1, the caspase-3 activation was -0.904%.
CN1CCC[C@H]1c1cccnc1 gave a caspase-3 activation of -0.172%.
For NCCO, the caspase-3 activation was -0.037%.
With N=C1N=C(N)c2cc3ccccc3cc21 the caspase-3 activation was 153% (active).
In the case of CN(C)CCC(c1ccc(Cl)cc1)c1ccccn1 (stereo not drawn), the caspase-3 activation is reported as 1.63%.
Work on O=C1CN(/N=C/c2ccc([N+](=O)[O-])o2)C(=O)N1 yielded a caspase-3 activation of -0.519%.
CCCCCCCCCCCCCCCCCC(=O)O showed a caspase-3 activation of -0.546%.
With Nc1ccc(O)c([N+](=O)[O-])c1 the caspase-3 activation was 4.05%.
In the case of Nc1ccc(O)c(C(=O)O)c1, the caspase-3 activation is reported as -0.695%.
For CC(C)NCC(O)COc1cccc2ccccc12 (stereo not drawn), the caspase-3 activation was 12.6%.
In the case of CN(C)c1ccc(C(=C2C=CC(=[N+](C)C)C=C2)c2ccccc2)cc1, the caspase-3 activation is reported as -4.63% (active).
In the case of CN(C)c1ccc(N=NS(=O)(=O)O)cc1, the caspase-3 activation is reported as 11.8%.
c1ccc2sc(SSc3nc4ccccc4s3)nc2c1 gave a caspase-3 activation of -0.551%.

From PubChem BioAssay (NCATS)
